We go through 16 molecules from PMC12136788.

In all, about 24,000 sequences were measured (“enrichment r”: median about 0.99, highest 2% from about 3.7 on). The sample holds the highest values, similar sequences and a random draw of the others, so the mix is not that of the screen.

Sequences and labels used below:
T1: UNK ZnF1-3 (human, UniProt Q9C0B0 31-174)
T1 sequence: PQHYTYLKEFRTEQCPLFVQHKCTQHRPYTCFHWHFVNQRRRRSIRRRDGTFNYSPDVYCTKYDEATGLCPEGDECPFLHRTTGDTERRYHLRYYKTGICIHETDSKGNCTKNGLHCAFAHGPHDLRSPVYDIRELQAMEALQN

B1: chr22:38201524:38201525:+_ENSG00000189060_ENST00000340857|hu_hu|FALSE|FALSE (ssRNA)
RNA: GGGAGUUCUACAGUCCGACGAUCCGCAGGGGCGGACGUGGAAUUCUCGGUCAUGGUGGCCUGUCUGGUCCGGCUGUUGAAGGCGCCUUCCAAAGGGCCAGCCCUCGUCGGAGGCUGAGCAAAGCCUGCCUCGGGAUCUGCUCCCAACAGAGGAUUGAGCAUCA
B2: chr16:17038481:17038482:+_ENSMUSG00000063358_ENSMUST00000069107|mus_mus|FALSE|FALSE (ssRNA)
RNA: GGGAGUUCUACAGUCCGACGAUCCUUGUCCUGACCAAUUUAAGAUCUGUAUCCUGGCUGGAAUCUAGCAGUCUCUUCAAAAAUGAGUUCUUUGAGCUUCUCCUUAGGUAAGUCGUCCAACUCCAUGUCAAACUUGAAUGGCGCCAACAGAGGAUUGAGCAUCA
B3: chr11:77336104:77336105:-_ENSG00000074201_ENST00000525064|hu_mus|hu_hu_hu_mus_False|48_108 (ssRNA)
RNA: GGGAGUUCUACAGUCCGACGAUCCUCGCACAUUGCAGUGAACAUCGCCUCCAAUGCUGACUUAUCACUGGGCACAAAUCGAAAUUCAGUAAUAGGUUCAACAUCAUCAUUGUCUUCCUCAUCUUCAUCAGAGAGAGGUUCUUUCAACAGAGGAUUGAGCAUCA
B4: 42454244_42454364_2548_CDS_ENSG00000166887_ENST00000318006|human|control|control (ssRNA)
RNA: GGGAGUUCUACAGUCCGACGAUCAUGGAGAAGGUUCUUGAGCACUUGAUUGAACCGUUUCUUUUGUGCAUUUUCUUCCAAGACCUUUUCCAGGAAGAUGCGUAUGUCAUUGAUCUGAGUGUUUGCUGGCAGAAGGUUGAGGGCCAACAGAGGAUUGAGCAUCA
B5: chr3:9412954:9412955:+_ENSG00000134077_ENST00000452837|hu_mus|hu_hu_hu_mus_False|1_78 (ssRNA)
RNA: GGGAGUUCUACAGUCCGACGAUCGGUUGAUAUCUCUUCUUUGAUGGCUGGAUUUUCAUAAUAAUCUAAGAUAUGUGAAUCUGAAGUGCUGCUGGCAUGCUUUUUCUUACCAUCUUUCUCAUCUGCUUUGUCUCCUUGUCCAUUCAACAGAGGAUUGAGCAUCA
B6: 2840810_2840930_7205_3pUTR_ENSG00000087266_ENST00000503393|human|control|control (ssRNA)
RNA: GGGAGUUCUACAGUCCGACGAUCUGAGACCCUGUCUCAGAAAAAAAAAAAAAGAAAAGAAAAAGAAAAAGACAACAAGUUAAAAAAUGGGCAAAAGAUGAUAGACACUUCACAGGAGACAAAAUCAAAAUGGUUAAUAAAAACCAACAGAGGAUUGAGCAUCA
B7: chr3:142455422:142455423:-_ENSMUSG00000004591_ENSMUST00000043812|mus_hu|FALSE|FALSE (ssRNA)
RNA: GGGAGUUCUACAGUCCGACGAUCGAAAAAACAAUAAAGUCAUAGAUUAGGAGAAAAAAAUAUAAAAUCAAACCAAACCAAAACAAACAAAAAACUACAGGCAAGUGGAAAGUCAUGGUUUGUAAAAAGACAACCCUAAAAGAGCAACAGAGGAUUGAGCAUCA
B8: chr5:56189439:56189440:+_ENSG00000095015_ENST00000399503|hu_hu|FALSE|FALSE (ssRNA)
RNA: GGGAGUUCUACAGUCCGACGAUCAAAGACUGGAUGCUUCAGUAGCUCUCUUGAUGGAGGUCUGUCCUGAGGUUGAAGUUCUAAACAACGAAGAGCCACAUCUCGUAAACCAGGAGACAAAUGUGAAGGGAUCGAUGGAGCAGUCAACAGAGGAUUGAGCAUCA
B9: 110765750_110770449_1192_CDS_ENSG00000174437_ENST00000539276|human|control|control (ssRNA)
RNA: GGGAGUUCUACAGUCCGACGAUCCUCAUUAAGGGAACAAGUAUCACCUUCCACUCUGUCCAGAAUGAACAUCCUGCAGACUGACAUCUGGUUUGUUGUAAGUGUACCAGUCUUGUCUGAGCAGAUAACAGAAGUACAACCAAGCAACAGAGGAUUGAGCAUCA
B10: chr7:141441981:141441982:+_ENSG00000106028_ENST00000265304|hu_mus|hu_hu_hu_mus_False|38_38 (ssRNA)
RNA: GGGAGUUCUACAGUCCGACGAUCCUCAUGUCUUACAAACUGACGAAAUACCUGUAACACAGGUCUUCGAAACAUGGCUUCUGUUUUUCUUACAACCAGUCUAAUCUGCUUUUCCUAAAGGAAAGAAAGAAAAGAGAAAAAUGACAACAGAGGAUUGAGCAUCA
B11: chr14:52780626:52780627:-_ENSMUSG00000035726_ENSMUST00000046709|mus_mus|FALSE|FALSE (ssRNA)
RNA: GGGAGUUCUACAGUCCGACGAUCUGAGCACUGCACCACAUAUGGACUUGUAAGGAGGAAAAAAAAAAAAAAAAAAAAAAAAAAAACAGCCACGAGUGCCAGUGUUUGUCUUCUGAUGCAGCAAAAACAACCCCAGAAUGUGCACAACAGAGGAUUGAGCAUCA
B12: chr1:33860009:33860010:-_ENSMUSG00000042197_ENSMUST00000044455|mus_mus|motif|central (ssRNA)
RNA: GGGAGUUCUACAGUCCGACGAUCGCUGGAGAUAUCCCAAGGAACUGACGAGCUCUCACUUGGCCUAGAAUGAUGAAAUCGGAAACAACUCCUGGACUGCAGAUCACGUAUGACUCGGGACAUCUCAGCCACUUGUGUCUGGAGCAACAGAGGAUUGAGCAUCA
B13: chr3:148802587:148802588:-_ENSG00000071794_ENST00000310053|hu_mus|FALSE|FALSE (ssRNA)
RNA: GGGAGUUCUACAGUCCGACGAUCUCCAACAACUUGUCCUCUCAUAGUUCCAAAUAAAACCAAAUCUUGCUCUUCAUCACUCGUUAGGAAGUCAUCUGGAGGAAUAAUGUCUUGGAAUUCAAAAUGUGGCAAGAAAGUUGAGUACAACAGAGGAUUGAGCAUCA
B14: 54532081_54532201_669_3pUTR_ENSMUSG00000073678_ENSMUST00000097739|mouse|control|control (ssRNA)
RNA: GGGAGUUCUACAGUCCGACGAUCGACUGAGCAGAGACAUAAAGAAAGCAAAAGAAACACCACAGGGAAGGUUUCAACUGUAGUAACCAGACAUCUACACCAAAAAUGGAUUGUGCAAAACAACUGAUUUUUUUUUUUUUUUUACAACAGAGGAUUGAGCAUCA
B15: chr4:148551591:148551592:-_ENSMUSG00000063077_ENSMUST00000060537|mus_hu|mus_mus_mus_hu_False|1_48 (ssRNA)
RNA: GGGAGUUCUACAGUCCGACGAUCACCUGACAAAAUUAAAUAUCCCUGUAAAUUAGACAAUAAGCAGCAGGCAACAAAGUCUUUGCUUUGAAAUAUGUGCCAGGAAAAGUCAUCUUGUUUUUAGAUCUCAAGAGACACAACCAUCAACAGAGGAUUGAGCAUCA
B16: 32390341_32390461_6886_3pUTR_ENSMUSG00000053774_ENSMUST00000115151|mouse|control|control (ssRNA)
RNA: GGGAGUUCUACAGUCCGACGAUCACUUUAACCCAAGGAGGACCCAGAGGUUCAAGGUUAUGUUCAACUAACUACACAGUCACUGAAGAGGUCAGCCUGAUCCAGGACAACCAGGACUAGAUAAAGAAAACUUAUCUCAAAGAACAACAGAGGAUUGAGCAUCA

The experiment has as its target T1, UNK ZnF1-3. Put plainly: nsRBNS (natural sequence RNA bind-n-seq); RBNS binding buffer (assumed for nsRBNS): 25 mM Tris pH 7.5, 150 mM KCl, 3 mM MgCl2, 0.01% Triton X-100, 500 ug/ml BSA, 20 U/ml SUPERase-In, 4 C; UNK is unkempt and MSI1 is Musashi-1; names of the RNAs are library labels; protein concentration not given here; high values mean tight binding.
As to B1, the binding signal was 0.944 enrichment R.
Then B2, with 0.719 enrichment R; and B3, with 0.872 enrichment R; and B4, with 1.14 enrichment R.
B5 came in with a binding signal of 0.44 enrichment R.
On to B6, for which the binding signal is 8.04 enrichment R.
B7 registered a binding signal of 3.8 enrichment R.
In the case of B8 it was 1.08 enrichment R; in that of B9, 0.886 enrichment R.
Molecule B10 registered a binding signal of 0.817 enrichment R.
B11: the binding signal is 12.8 enrichment R.
The molecule B12 showed a binding signal of 0.781 enrichment R.
Then B13, with 1.23 enrichment R; and B14, with 4.75 enrichment R.
B15: the binding signal is 1.29 enrichment R.
Take B16: the binding signal came out at 1.33 enrichment R.
